# Experimental data: PubChem BioAssay (NCI)
# This is part of a sample that, as a whole, favours compounds with a hit. Of some 79,000 tested, about 15% had one in any assay. Values without a mark were called inactive. The source made the active and inactive calls. Rule as the data show it: active = growth inhibition above about 70%; inactive = the rest.
# Legend:
# [1] = NCI Yeast Anticancer Drug Screen. Data for the rad52 strain (AID 147);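 also: 0% = growth of vehicle-treated control cultures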; settings: S. cerevisiae rad52 mutant growth inhibition, hits give high values
# In short: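 Read-out: growth inhibition versus vehicle-treated controls. Cells were a DNA repair-deficient yeast strain treated with compounds.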
# [2] = NCI Yeast Anticancer Drug Screen. Data for the wt1 strain (AID 149);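 also: 0% = growth of vehicle-treated wt1 cultures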; settings: S. cerevisiae wt1 strain (SPY 50644) growth inhibition, hits give high values
# In short: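 wt1 strain grown with compound or vehicle; inhibition taken from the growth difference.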
# [3] = NCI Yeast Anticancer Drug Screen. Data for the rad50EPP+ strain (AID 151);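 also: 0% = growth of vehicle-treated control cultures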; settings: S. cerevisiae rad50 mutant strain, hits give high values
# In short: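 Growth inhibition read against vehicle controls in rad50EPP+ yeast, a strain altered in DNA damage repair, after compound exposure.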
# [4] = NCI Yeast Anticancer Drug Screen. Data for the mgt1 strain (AID 153); settings: S. cerevisiae mgt1 mutant growth inhibition, hits give high values
# In short: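 mgt1 yeast grown with test compound; read-out is growth inhibition versus vehicle-treated cultures.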
# [5] = NCI Yeast Anticancer Drug Screen. Data for the rad50 strain (AID 155);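 also: 0% = growth of vehicle-only cultures of the same strain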; settings: S. cerevisiae rad50 strain growth inhibition, hits give high values
# In short: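 DNA repair mutant yeast, compound exposure, growth read-out; inhibition is taken relative to vehicle.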
# [6] = NCI Yeast Anticancer Drug Screen. Data for the mec2-1 strain (AID 157); settings: S. cerevisiae mec2-1 strain, hits give high values
# In short: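 Yeast mec2-1 mutant treated with compound. Readout: growth inhibition vs vehicle controls.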
# [7] = NCI Yeast Anticancer Drug Screen. Data for the rad14 strain (AID 159);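 also: 0% = growth of vehicle-treated control cultures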; settings: S. cerevisiae rad14 strain growth inhibition, hits give high values
# In short: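 DNA repair-defective yeast, compound-exposed; % growth inhibition derived by comparison with vehicle-treated controls.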
# [8] = NCI Yeast Anticancer Drug Screen. Data for the sgs1 mgt1 strain (AID 161);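 also: 0% = growth of cultures given vehicle only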; settings: S. cerevisiae sgs1 mgt1 strain, hits give high values
# In short: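 Test agents were incubated with a DNA-repair-mutant yeast strain. Growth was then read and compared against vehicle-treated controls.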
# [9] = NCI Yeast Anticancer Drug Screen. Data for the cln2 rad14 strain (AID 165);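 also: 0% = growth equal to vehicle treated cultures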; settings: S. cerevisiae cln2 rad14 strain, hits give high values
# In short: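 cln2 rad14 yeast strain; compound exposure; growth inhibition read vs vehicle controls.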
# [10] = NCI Yeast Anticancer Drug Screen. Data for the bub3 strain (AID 167); settings: S. cerevisiae bub3 mutant strain, hits give high values
# In short: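 In this screen, a yeast mutant lacking normal mitotic checkpoint function is challenged with compound. Relative growth versus vehicle gives the inhibition value.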
# [11] = NCI Yeast Anticancer Drug Screen. Data for the wt2 strain (AID 169);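 also: 0% = growth of vehicle-treated yeast cultures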; settings: S. cerevisiae wt2 strain growth inhibition, hits give high values
# In short: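 Read-out: growth inhibition versus vehicle-treated control cultures after compound exposure of the yeast strain.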
# [12] = NCI Yeast Anticancer Drug Screen. Data for the mlh1 strain (AID 171);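 also: 0% = growth of vehicle-treated control cultures of the same strain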; settings: S. cerevisiae mlh1 strain growth inhibition, hits give high values
# In short: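 Read-out: growth inhibition versus vehicle controls. Strain: engineered yeast with a defined DNA repair or cell cycle defect, compound-treated.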
# [13] = NCI Yeast Anticancer Drug Screen. Data for the sgs1 strain (AID 173);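 also: 0% = growth of vehicle-only control cultures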; settings: S. cerevisiae sgs1 mutant, hits give high values
# In short: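 Read-out: yeast growth inhibition relative to vehicle controls, following compound exposure of a strain with a defined DNA repair/cell cycle alteration.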
# [14] = NCI Yeast Anticancer Drug Screen. Data for the mlh1 rad18 strain (AID 175); settings: S. cerevisiae mlh1 rad18 strain growth inhibition, hits give high values
# In short: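 Yeast w/ defined DNA-repair lesions; compound exposure; growth vs vehicle controls → % inhibition.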
# [15] = NCI Yeast Anticancer Drug Screen. Data for the rad18 strain (AID 177); settings: S. cerevisiae rad18 mutant growth inhibition, hits give high values
# In short: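 Readout: growth inhibition vs vehicle controls. Cells: genetically altered yeast strain, DNA repair defect.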
# [16] = at 5.0 µM (retest, dose inferred, filed as 0.5)
# [17] = at 50.0 µM (retest, dose inferred, filed as 5.0)
smiles,measurement,setting,value
O=C(O)c1ccccc1-c1ccccc1C(=O)Nc1ccc2c(c1)Cc1ccccc1-2,growth inhibition,[1]; at 1.2 µM,2%
same,growth inhibition,[1]; at 3.7 µM,5%
same,growth inhibition,[1]; at 11.0 µM,12%
same,growth inhibition,[1]; at 33.0 µM,51%
same,growth inhibition,[1]; at 100.0 µM,90% (active)
same,growth inhibition,[2]; at 1.2 µM,5%
same,growth inhibition,[2]; at 3.7 µM,7%
same,growth inhibition,[2]; at 11.0 µM,16%
same,growth inhibition,[2]; at 33.0 µM,47%
same,growth inhibition,[2]; at 100.0 µM,90% (active)
same,growth inhibition,[3]; at 1.2 µM,-2%
same,growth inhibition,[3]; at 3.7 µM,2%
same,growth inhibition,[3]; at 11.0 µM,3%
same,growth inhibition,[3]; at 33.0 µM,10%
same,growth inhibition,[3]; at 100.0 µM,25%
same,growth inhibition,[4]; at 1.2 µM,5%
same,growth inhibition,[4]; at 3.7 µM,7%
same,growth inhibition,[4]; at 11.0 µM,19%
same,growth inhibition,[4]; at 33.0 µM,65%
same,growth inhibition,[4]; at 100.0 µM,98% (active)
same,growth inhibition,[5]; at 1.2 µM,6%
same,growth inhibition,[5]; at 3.7 µM,6%
same,growth inhibition,[5]; [16],0%
same,growth inhibition,[5]; at 11.0 µM,23%
same,growth inhibition,[5]; at 33.0 µM,49%
same,growth inhibition,[5]; [17],37%
same,growth inhibition,[5]; at 50.0 µM,71.2% (active)
same,growth inhibition,[5]; at 100.0 µM,88% (active)
same,growth inhibition,[6]; at 1.2 µM,8%
same,growth inhibition,[6]; at 3.7 µM,14%
same,growth inhibition,[6]; [16],4%
same,growth inhibition,[6]; at 11.0 µM,22%
same,growth inhibition,[6]; at 33.0 µM,64%
same,growth inhibition,[6]; [17],23%
same,growth inhibition,[6]; at 50.0 µM,73.5% (active)
same,growth inhibition,[6]; at 100.0 µM,99% (active)
same,growth inhibition,[7]; at 1.2 µM,7%
same,growth inhibition,[7]; at 3.7 µM,9%
same,growth inhibition,[7]; at 11.0 µM,21%
same,growth inhibition,[7]; at 33.0 µM,71% (active)
same,growth inhibition,[7]; at 100.0 µM,97% (active)
same,growth inhibition,[8]; [16],-7%
same,growth inhibition,[8]; [17],17%
same,growth inhibition,[8]; at 50.0 µM,62.6%
same,growth inhibition,[9]; [16],-27%
same,growth inhibition,[9]; [17],46%
same,growth inhibition,[9]; at 50.0 µM,92.3% (active)
same,growth inhibition,[10]; at 1.2 µM,4%
same,growth inhibition,[10]; at 3.7 µM,7%
same,growth inhibition,[10]; [16],-24%
same,growth inhibition,[10]; at 11.0 µM,27%
same,growth inhibition,[10]; at 33.0 µM,67%
same,growth inhibition,[10]; [17],22%
same,growth inhibition,[10]; at 50.0 µM,83.2% (active)
same,growth inhibition,[10]; at 100.0 µM,96% (active)
same,growth inhibition,[11]; at 1.2 µM,3%
same,growth inhibition,[11]; at 3.7 µM,7%
same,growth inhibition,[11]; at 11.0 µM,16%
same,growth inhibition,[11]; at 33.0 µM,59%
same,growth inhibition,[11]; at 100.0 µM,96% (active)
same,growth inhibition,[12]; at 1.2 µM,7%
same,growth inhibition,[12]; at 3.7 µM,12%
same,growth inhibition,[12]; at 11.0 µM,22%
same,growth inhibition,[12]; at 33.0 µM,51%
same,growth inhibition,[12]; at 100.0 µM,97% (active)
same,growth inhibition,[13]; at 1.2 µM,1%
same,growth inhibition,[13]; at 3.7 µM,6%
same,growth inhibition,[13]; at 11.0 µM,17%
same,growth inhibition,[13]; at 33.0 µM,59%
same,growth inhibition,[13]; at 100.0 µM,94% (active)
same,growth inhibition,[14]; [16],6%
same,growth inhibition,[14]; [17],54%
same,growth inhibition,[14]; at 50.0 µM,76.5% (active)
same,growth inhibition,[15]; at 1.2 µM,4%
same,growth inhibition,[15]; at 3.7 µM,7%
same,growth inhibition,[15]; at 11.0 µM,17%
same,growth inhibition,[15]; at 33.0 µM,49%
same,growth inhibition,[15]; at 100.0 µM,90% (active)
